Measurements: PubChem BioAssay (NCI)
About 79,000 compounds went through this panel and 15% of them were active in at least one assay; those are over-represented in the sample as a whole. Active and inactive are the calls of the source. No stated cut-off is given here; in the data, active means growth inhibition above about 70%; inactive means the rest.

Assays:
[1] = NCI Yeast Anticancer Drug Screen. Data for the rad52 strain (AID 147);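 further: 0% = growth of vehicle-treated control cultures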; settings: S. cerevisiae rad52 mutant growth inhibition, stronger effect = higher value
How it was run: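 Inhibition of yeast growth, referenced to vehicle controls, was the measured output for a strain with defective DNA damage repair.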

[2] = NCI Yeast Anticancer Drug Screen. Data for the wt1 strain (AID 149);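 further: 0% = growth of vehicle-treated wt1 cultures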; settings: S. cerevisiae wt1 strain (SPY 50644) growth inhibition, stronger effect = higher value
How it was run: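 Measured: growth of wt1 yeast under compound versus vehicle treatment, reported as inhibition.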

[3] = NCI Yeast Anticancer Drug Screen. Data for the rad50EPP+ strain (AID 151);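 further: 0% = growth of vehicle-treated control cultures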; settings: S. cerevisiae rad50 mutant strain, stronger effect = higher value
How it was run: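 Genetically defined yeast (rad50EPP+, DNA damage repair alteration) is grown with compound, and inhibition of growth is expressed relative to vehicle-treated controls.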

[4] = NCI Yeast Anticancer Drug Screen. Data for the mgt1 strain (AID 153); settings: S. cerevisiae mgt1 mutant growth inhibition, stronger effect = higher value
How it was run: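 In the mgt1 strain, test compounds were added and growth inhibition was determined relative to vehicle-treated controls.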

[5] = NCI Yeast Anticancer Drug Screen. Data for the rad50 strain (AID 155);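 further: 0% = growth of vehicle-only cultures of the same strain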; settings: S. cerevisiae rad50 strain growth inhibition, stronger effect = higher value
How it was run: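 Growth of the mutant yeast was measured after compound exposure and referenced to vehicle-treated cultures.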

[6] = NCI Yeast Anticancer Drug Screen. Data for the mec2-1 strain (AID 157); settings: S. cerevisiae mec2-1 strain, stronger effect = higher value
How it was run: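 Each compound was tested on mec2-1 yeast, a strain altered in DNA damage repair or cell cycle control. Growth inhibition is reported relative to vehicle.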

[7] = NCI Yeast Anticancer Drug Screen. Data for the rad14 strain (AID 159);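 further: 0% = growth of vehicle-treated control cultures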; settings: S. cerevisiae rad14 strain growth inhibition, stronger effect = higher value
How it was run: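 Here, inhibition of yeast growth was measured after compound exposure, using a strain with a genetic defect in DNA damage repair and vehicle-treated cultures as the reference.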

[8] = NCI Yeast Anticancer Drug Screen. Data for the sgs1 mgt1 strain (AID 161);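 further: 0% = growth of cultures given vehicle only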; settings: S. cerevisiae sgs1 mgt1 strain, stronger effect = higher value
How it was run: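 Read-out: growth inhibition vs vehicle controls. Cells: mutant yeast strain deficient in DNA damage repair.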

[9] = NCI Yeast Anticancer Drug Screen. Data for the CLN2oe strain (AID 163);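 further: 0% = growth of vehicle-only control cultures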; settings: S. cerevisiae CLN2oe strain, stronger effect = higher value
How it was run: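 First, the altered yeast strain was treated with each compound; second, its growth was measured; finally, inhibition was derived by comparison with vehicle controls.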

[10] = NCI Yeast Anticancer Drug Screen. Data for the cln2 rad14 strain (AID 165);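 further: 0% = growth equal to vehicle treated cultures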; settings: S. cerevisiae cln2 rad14 strain, stronger effect = higher value
How it was run: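 Test compounds were added to cln2 rad14 yeast cultures; inhibition of growth was then determined by comparison with vehicle treatment.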

[11] = NCI Yeast Anticancer Drug Screen. Data for the bub3 strain (AID 167); settings: S. cerevisiae bub3 mutant strain, stronger effect = higher value
How it was run: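 Whole-cell yeast assay. The mutant strain was incubated with compounds, and growth inhibition was determined by comparison with vehicle-treated cells.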

[12] = NCI Yeast Anticancer Drug Screen. Data for the wt2 strain (AID 169);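 further: 0% = growth of vehicle-treated yeast cultures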; settings: S. cerevisiae wt2 strain growth inhibition, stronger effect = higher value
How it was run: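 The panel's yeast strains carry defined changes in DNA repair or cell cycle genes. Each strain is grown with compound, and growth loss is scored relative to vehicle.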

[13] = NCI Yeast Anticancer Drug Screen. Data for the mlh1 strain (AID 171);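 further: 0% = growth of vehicle-treated control cultures of the same strain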; settings: S. cerevisiae mlh1 strain growth inhibition, stronger effect = higher value
How it was run: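 Inhibition values reflect reduced yeast growth in the presence of compound, referenced to vehicle controls, using a strain chosen for its alteration in DNA repair or cell cycle control.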

[14] = NCI Yeast Anticancer Drug Screen. Data for the sgs1 strain (AID 173);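 further: 0% = growth of vehicle-only control cultures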; settings: S. cerevisiae sgs1 mutant, stronger effect = higher value
How it was run: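 Vehicle-treated cultures served as reference for growth inhibition of a yeast strain altered in DNA damage repair or cell cycle control after compound exposure.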

[15] = NCI Yeast Anticancer Drug Screen. Data for the mlh1 rad18 strain (AID 175); settings: S. cerevisiae mlh1 rad18 strain growth inhibition, stronger effect = higher value
How it was run: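 Inhibition values reflect reduced growth of mutant yeast versus vehicle-treated controls following compound exposure; the mutations affect DNA damage repair.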

[16] = NCI Yeast Anticancer Drug Screen. Data for the rad18 strain (AID 177); settings: S. cerevisiae rad18 mutant growth inhibition, stronger effect = higher value
How it was run: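 Steps: expose repair-mutant yeast to compound; measure growth; express as inhibition relative to vehicle control.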

[17] = at 5.0 µM (retest, dose inferred, filed as 0.5)
[18] = at 50.0 µM (retest, dose inferred, filed as 5.0)

Measured: growth inhibition

CCOP(=S)(S)OCC.[Pd]
inactive: [1]; at 1.2 µM 5% | [1]; at 3.7 µM 45% | [2]; at 1.2 µM 2% | [2]; at 3.7 µM 55% | [3]; at 1.2 µM 0% | [3]; at 3.7 µM 11% | [3]; at 11.0 µM 24% | [3]; at 33.0 µM 20% | [3]; at 100.0 µM 8% | [4]; at 1.2 µM -2% | [4]; at 3.7 µM 17% | [4]; at 11.0 µM 68% | [5]; at 1.2 µM 12% | [5]; at 3.7 µM 57% | [5]; [17] 67% | [5]; [18] 32% | [6]; at 1.2 µM 10% | [6]; at 3.7 µM 67% | [6]; [18] 51% | [6]; at 50.0 µM 67.9% | [7]; at 1.2 µM 0% | [7]; at 3.7 µM 17% | [7]; at 11.0 µM 60% | [8]; [17] 57% | [8]; [18] 36% | [9]; at 1.2 µM -3% | [9]; at 3.7 µM 20% | [9]; at 11.0 µM 59% | [10]; [17] 23% | [10]; [18] 9% | [11]; at 1.2 µM 6% | [11]; at 3.7 µM 63% | [12]; at 1.2 µM -2% | [12]; at 3.7 µM 59% | [13]; at 1.2 µM 4% | [13]; at 3.7 µM 56% | [14]; at 1.2 µM 13% | [15]; [18] 56% | [16]; at 1.2 µM 15%
active: [1]; at 11.0 µM 75% | [1]; at 33.0 µM 82% | [1]; at 100.0 µM 80% | [2]; at 11.0 µM 93% | [2]; at 33.0 µM 89% | [2]; at 100.0 µM 83% | [4]; at 33.0 µM 82% | [4]; at 100.0 µM 82% | [5]; at 11.0 µM 95% | [5]; at 33.0 µM 91% | [5]; at 50.0 µM 79.4% | [5]; at 100.0 µM 92% | [6]; [17] 80% | [6]; at 11.0 µM 95% | [6]; at 33.0 µM 87% | [6]; at 100.0 µM 85% | [7]; at 33.0 µM 75% | [7]; at 100.0 µM 75% | [8]; at 50.0 µM 76.1% | [9]; at 33.0 µM 76% | [9]; at 100.0 µM 77% | [10]; at 50.0 µM 76.5% | [11]; [17] 84% | [11]; at 11.0 µM 94% | [11]; at 33.0 µM 90% | [11]; [18] 86% | [11]; at 50.0 µM 80.9% | [11]; at 100.0 µM 83% | [12]; at 11.0 µM 95% | [12]; at 33.0 µM 91% | [12]; at 100.0 µM 85% | [13]; at 11.0 µM 94% | [13]; at 33.0 µM 88% | [13]; at 100.0 µM 84% | [14]; at 3.7 µM 77% | [14]; at 11.0 µM 95% | [14]; at 33.0 µM 93% | [14]; at 100.0 µM 88% | [15]; [17] 83% | [15]; at 50.0 µM 79.5% | [16]; at 3.7 µM 86% | [16]; at 11.0 µM 98% | [16]; at 33.0 µM 96% | [16]; at 100.0 µM 93%
